Test results reported in PubChem BioAssay (Tox21).
Where “and” joins values, the source holds several entries; their conditions need not be identical. Equal entries are not always repeated. Inconclusive results are not listed. Entries that show only a call come without a potency. Calls of active or inactive are those of the source. Calls come from the whole dose curve; as a rule, active = well fitted inhibition curve with a large enough effect in the repeat runs; inconclusive = weak or mixed curves; inactive = no such curve, though single readings can be large or run the other way.

Test: qHTS assay to identify small molecule antagonists of the thyroid receptor (TR) signaling pathway (AID 743065); note: nearly all actives have a fitted effect of over 55% in size
Details: GH3.TRE-Luc, T3-stimulated luciferase inhibition, 23.5 h; series mostly up to 70.3 µM
Source text: U.S. Tox21 Program National Center for Advancing Translational Sciences [NCATS] NIH Chemical Genomics Center [NCGC] U.S. Environmental Protection Agency [EPA] National Institutes of Environmental Health Sciences [NIEHS] National Toxicology Program [NTP] U.S. Food and Drug Administration [FDA] Tox21 Assay Overview: Thyroid receptor (TR), a nuclear hormone receptor, plays an important role in development, proliferation, differentiation, metabolism, brain function, and cardiovascular system. […] To profile the Tox21 10K compound library in TR signaling, a cell-based GH3-TRE-Luc assay (GH3.TRE-Luc cell line, developed by the laboratory of Dr. Albertinka J. Murk, Wageningen University) was used to measure the inhibition of TR. GH3 (rat pituitary tumor) cells stably expressing a TR activity sensor consisting of two TR response elements and a luciferase reporter gene.
Tox21 Assay Protocol Summary: GH3.TRE-Luc cells were dispensed at 1500 cells/4 uL/well into 1536-well white solid bottom plates using a Multidrop Combi dispenser (Thermo Fisher Scientific Inc., Waltham, MA). After the assay plates were incubated at 37 C for 4 hours, 23 nL of library compound or DMSO controls was transferred to the assay plates by a pintool station (Kalypsys, San Diego, CA), followed by addition of 1 ul of T3 (1 nM, final concentration in the wells) to stimulate TR transactivation. The assay plates were incubated at 37 C for 23.5 h, and then 1 uL of CellTiter-Fluor reagent (Promega, Madision, WI) of measuring cytotoxicity was added to each well using a Bioraptr Flying Reagent Dispenser (FRD) workstation (Beckman Coulter, Indianapolis, IN, USA). The plates were incubated at 37 C and 5% CO2 for additional 30 min, and fluorescence intensity was measured by a ViewLux plate reader (PerkinElmer, Shelton, CT). For measuring luciferase reporter gene activity, 4 uL of ONE-Glo Luciferase Assay reagent (Promega) was added to each well using a Bioraptr FRD (Beckman Coulter), followed by 30 min incubation at room temperature. The luminescence intensity of plates was recorded by a ViewLux plate reader (PerkinElmer, Shelton, CT).
Potency is the fitted concentration of half-maximal effect.

| SMILES | Potency |
| --- | --- |
| COP(=S)(OC)Oc1cc(Cl)c(Cl)cc1Cl | inactive |
| S=C1NCCN1 | inactive |
| Cc1cccc(N)c1N | inactive |
| CCCCOCCOP(=O)(OCCOCCCC)OCCOCCCC | 24.4 µM (active) and 19.3 µM (active) |
| CCC(C)c1ccc(O)cc1 (stereo not given) | inactive |
| N#CC(Br)Br | inactive |
| O=[N+]([O-])c1cccc2ccccc12 | inactive |
| Cc1cc(C)cc(C)c1 | inactive |
| Oc1cc(Cl)ccc1Oc1ccc(Cl)cc1Cl | 8.84 µM (active) |
| CCCCCCOC(=O)c1ccccc1C(=O)OCCCCCC | inactive |
| CCc1cccc(CC)c1N(COC)C(=O)CCl | 54.5 µM (active) |
| Nc1ccc(-c2ccccc2)cc1 | inactive |
| O=C(Nc1ccc(Br)cc1)c1cc(Br)cc(Br)c1O | 8.41 µM (active) and 2.16 µM (active) and 1.93 µM (active) |
| Nc1ccc(Cl)c(Cl)c1 | inactive |
| Oc1cc(Cl)c(Cl)cc1Cl | inactive |
| C[C@]12CCC(=O)C[C@@H]1CC[C@@H]1[C@@H]2CC[C@]2(C)[C@@H](O)CC[C@@H]12 | 48 µM (active) |
| O=C(NC(=O)c1c(F)cccc1F)Nc1ccc(Cl)cc1 | inactive |
| COP(=S)(OC)Oc1ccc([N+](=O)[O-])cc1 | inactive |
| CC(C)(OOC(C)(C)c1ccccc1)c1ccccc1 | 53.7 µM (active) and 43.3 µM (active) |
| Oc1cc(Cl)ccc1Cl | inactive |

| SMILES | Potency |
| --- | --- |
| O=C(O)CC[N+](=O)[O-] | inactive |
| Nn1cnnc1 | inactive |
| N#Cc1cc(Br)c(O)c(Br)c1 | 68.5 µM (active) |
| C[C@]12CCC(=O)C(O)=C1CC[C@@H]1[C@@H]2CC[C@]2(C)C(=O)CC[C@@H]12 | inactive |
| CCCCC(CC)COC(=O)Cl (stereo not given) | inactive |
| CCC(C)(C)c1ccc(O)cc1 | inactive |
| CN(C)c1ccc(C(=O)c2ccc(N(C)C)cc2)cc1 | 5.39 µM (active) and 1.09 µM (active) |
| CCCCCCCCOC(=O)c1ccccc1C(=O)OCCCCCCCC | inactive |
| NC(=S)Nc1ccccc1 | inactive |
| COc1ccc(C=O)cc1 | inactive |
| COc1ccc(C(CN(C)C)C2(O)CCCCC2)cc1 (stereo not given) | inactive |
| c1ccc(-c2cccc(-c3ccccc3)c2)cc1 | inactive |
| CCN(CC)C(=O)SCc1ccc(Cl)cc1 | inactive |
| Nc1ccc(Cl)cc1N | 24.3 µM (active) |
| O=Cc1ccco1 | inactive |
| CNC(=O)N(C)c1nnc(C(C)(C)C)s1 | inactive |
| CCCCCCCCCCCOC(=O)c1ccccc1C(=O)OCCCCCCCCCCC | inactive |
| COP(=O)(OC)OC | inactive |
| O=C1C=CC(=O)C=C1 | inactive |
| CCOCN(C(=O)CCl)c1c(C)cccc1CC | 64.8 µM (active) and 61.1 µM (active) |
